Screening data as filed in PubChem BioAssay.
NALP1 inh: NALP1 inhibition; S. cerevisiae NALP1/ASC/caspase-1 growth, X-gal OD620, 72 h; inhibition, % at 10 µM; 0.61% of 280,000 active; in the data active = inhibition mostly above about 24%, no sharp cut-off; inactive = mostly below about 32%
NLRP3 yeast inh: NALP3 inhibition in yeast; Yeast reconstituted NLRP3/ASC/caspase-1, beta-gal luminescence, 24 h; inhibition, % at 10 µM; 0.39% of 330,000 active; AID 2825;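 active = inhibition of 50% or more; inactive = inhibition below 50%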;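 note: plate controls were induced DMSO wells for no effect and uninduced yeast grown without galactose for full effect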
V-ATPase pH: alters yeast V-ATPase proton transport. S. cerevisiae, pHLuorin cytosolic pH fluorescence. response, % at 10 µM. 0.37% of 350,000 active. AID 504577; in the data active = response mostly above about 7.3%, no sharp cut-off; inactive = mostly below about 5.4%; note: actives read high
tim10-1 inh: inhibits growth of tim10-1 mutant yeast. inhibition, % at 20 µM. AID 463190. S. cerevisiae tim10-1 ts strain growth, BacTiter-Glo, 24 h. 2.2% of 330,000 active;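 active = inhibition of at least 40%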;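 note: mutant grown at 25 °C; 0% = DMSO wells with yeast and 100% = wells holding no yeast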
TIM10 inh: growth inhibitors of TIM10 yeast strain; S. cerevisiae TIM10 strain growth, BacTiter-Glo luminescence, 24 h; 1.4% of 330,000 active; inhibition, % at 10 µM; AID 463195;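 active = inhibition of 40% or more at the single tested concentration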;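 note: wild-type TIM10 isogenic control strain grown at permissive 25 °C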
tim23-1 inh: inhibits growth of tim23-1 mutant yeast | S. cerevisiae tim23-1 growth, BacTiter-Glo luminescence, 24 h | inhibition, % at 20 µM | 1.3% of 330,000 active | AID 463212;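 active = growth inhibition of the mutant yeast at or above 50%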;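 note: temperature-sensitive mutant grown at 25 °C; plate controls were DMSO-treated mutant yeast for no effect and medium wells lacking yeast for full effect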
tim10 confirm: confirmation of TIM10 yeast growth inhibitors | 63% of 4,600 active | S. cerevisiae tim10 strain growth, BacTiter-Glo luminescence, 24 h | shares compounds with TIM10 inh | inhibition, % at 10 µM;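 active = inhibition of yeast growth at or above a set limit in either of two replicates at 10 µM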;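 note: this counterscreen used the strain with wild-type TIM10; 0% = yeast with DMSO and 100% = medium wells lacking yeast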
* hit, by the source's call; / = no result shown. Shown are actives, neighbours in structure and some others; about 4.2% of the full set was active somewhere.

SMILES	NALP1 inh	NLRP3 yeast inh	V-ATPase pH	tim10-1 inh	TIM10 inh	tim23-1 inh	tim10 confirm
C#CCN1C=CC(=O)[C@@H](O)[C@H]1c1ccccc1Br	/	/	-2.5	/	/	/	/
CCN(CC)CCn1c(=S)[nH]c2cc(C(=O)NCc3ccccc3)ccc2c1=O	/	/	1.6	/	/	/	/
O=C(O)CCn1c(=O)[nH]c2ccccc2c1=O	/	20.6	1.2	3.9	-3.4	6.2	/
Cc1ccc(Cl)cc1N(CC(=O)Nc1cccc(N(C)S(C)(=O)=O)c1)S(C)(=O)=O	21.6	20.9	4.9	-14.8	0.8	-8.9	/
COc1ccc(Br)cc1CNC(=O)Nc1cccs1	0.6	7.7	-2.0	29.3	50.8*	13.2	38.6*
CC(C)CNC(=S)NC(=O)c1ccc(Cl)cc1Cl	10.0	-65.9	-2.9	39.0	54.6*	17.6	52.1*
CCCCCn1c(CCNC(=O)c2cccs2)nc2ccccc21	4.7	27.3	2.6	37.6	41.2*	47.7	30.8
Cc1ccc(C)c(-c2cc(C(=O)Nc3nccs3)c3ccccc3n2)c1	13.6	-17.6	-6.8	38.7	46.9*	45.4	42.1*
CC(=O)Nc1ccc(NC(=O)C(C)OC(=O)CNC(=O)c2cccs2)cc1 (configuration not stated)	/	7.8	-1.0	-10.7	-10.0	-12.5	/
O=S(=O)(c1ccc(Nc2ccc3c(c2)OCO3)nc1)N1CCOCC1	9.5	-38.7	-3.9	31.2	22.8	12.1	/
CC1=Nc2cc(C(=O)NCC3CCCO3)ccc2Sc2ccc(C)cc21 (configuration not stated)	6.4	2.2	0.9	11.8	-8.3	12.3	/
O=C(Cn1ccc2ccccc2c1=O)N1CCN(c2cccc(Cl)c2)CC1	10.8	19.8	-1.9	-40.5	54.5*	-14.0	-38.1
O=C(Nc1ccc(N2CCCCC2)c(Cl)c1)c1ccc2c(c1)OCCO2	11.2	20.3	1.2	35.2	44.7*	44.7	16.1
Cc1cc(C)nc(SCc2ccc(C(=O)N/N=C3\CC(C)CC(C)(C)C3)cc2)n1 (configuration not stated)	16.5	5.9	-2.5	25.7	40.2*	30.4	4.3
O=[N+]([O-])c1cc(-n2cnnn2)ccc1N1CCC(Cc2ccccc2)CC1	9.7	5.2	-0.3	-6.5	19.5	28.5	/
c1ccc(-c2csc(Nc3ccc4c(c3)OCCO4)n2)cc1	10.9	22.9	-1.5	36.8	41.4*	31.8	5.2
Nc1cc(OC(=O)c2cccs2)nn1S(=O)(=O)c1ccccc1	26.6	0.4	-1.4	37.2	54.7*	15.2	1.3
CCCCCC(=O)Nc1ccc(Cc2ccncc2)cc1	3.5	15.6	11.2	17.2	2.1	28.4	/
CCOC(=O)c1cnc2c(ccc3ccccc32)c1NCCO	-93.8	29.6	5.4	38.0	61.3*	48.7	69.0*
Cc1ccc(C)c(-n2c(SCC(=O)Nc3nonc3C)nnc2-c2ccoc2C)c1	3.9	5.2	2.0	30.6	15.5	-3.6	/
CCOCCCNC(=O)/C(C#N)=C/c1ccccc1F	2.5	12.7	0.6	30.5	24.3	31.8	/
O=C(Nc1cc(Oc2ccc(Cl)cc2)cc([N+](=O)[O-])c1)c1ccco1	17.6	32.5	-4.0	31.6	64.8*	39.7	-12.8
O=C(Nc1ccc(Cc2ccncc2)cc1)c1cccs1	3.0	-16.7	2.1	-0.6	41.3*	33.6	-4.7
CC(C)(C)C(=O)NC(=S)Nc1cc(C(F)(F)F)ccc1N1CCOCC1	-14.9	4.8	-0.3	38.6	47.6*	37.5	25.1
CCCNC(=S)N1CCC(NC(=O)c2ccc(C)cc2)CC1	-7.7	15.8	1.9	6.9	2.8	15.1	/
SMILES	NALP1 inh	NLRP3 yeast inh	V-ATPase pH	tim10-1 inh	TIM10 inh	tim23-1 inh	tim10 confirm
O=C(NCc1nnnn1-c1ccc(Cl)cc1)C(=O)c1c[nH]c2ccccc12	/	/	-3.2	/	/	/	/
O=C(N/N=C/C=C\c1ccco1)c1ccccn1	-5.6	11.4	3.9	3.2	89.7*	15.5	1.5
O=C(CSc1nc2ccccc2[nH]1)c1ccccc1F	20.4	14.5	1.8	20.7	9.8	21.1	/
Cc1cc(/C=N/NC(=O)c2ccsc2)c(C)n1-c1cnccn1	16.9	-8.5	3.9	4.2	-2.7	3.0	/
Cn1nc(-c2ccccc2)c(C(=O)Nc2ccc(C(F)(F)F)cc2)c1Cl	4.7	8.6	1.8	-72.9	-69.6	-4.4	/
O=C(N/N=C/c1ccc2c(c1)OCO2)c1cccs1	46.9	21.0	-0.3	27.9	57.2*	49.6	47.6*
COC(=O)CSc1nnc(CNC(=O)c2cccs2)n1-c1cccc(C)c1	14.4	/	5.5	/	/	/	/
CC(=O)Nc1ccc(-c2nnn(CC(=O)c3ccccc3)n2)cc1Cl	1.2	-3.3	5.2	-3.2	47.1*	19.6	35.8*
Cc1ccc(NC(=O)c2cccs2)cc1[N+](=O)[O-]	21.0	22.8	3.4	17.8	44.9*	36.2	12.1
Cc1c(Cl)cccc1NC(=S)NCc1ccccc1	/	7.9	-3.6	30.4	46.1*	27.8	20.7
COCCn1c(N)c(N(Cc2ccccc2)C(=O)c2cc(=O)[nH]c3ccccc23)c(=O)[nH]c1=O	/	9.9	-3.2	-9.4	41.5*	-7.1	-18.3
CC(C)(C)c1nnc(NC(=S)Nc2ccccc2)s1	-7.5	49.1	-0.7	35.0	45.4*	28.3	24.2
CNc1nnc(-c2cc3cc(Cl)ccc3oc2=O)s1	6.9	11.8	-1.6	17.7	46.2*	23.1	32.7*
Fc1ccc(/C=N/n2c(-c3cccs3)n[nH]c2=S)cc1	/	21.4	4.8	29.9	44.8*	41.4	28.2
COc1ccccc1CNC(=O)c1cccs1	14.3	14.4	2.3	2.4	-11.1	1.1	/
CCc1ccc(N2C(=O)C(Cl)=C(Nc3ccc(C(=O)N4CCCC4)cc3)C2=O)cc1	/	24.9	-0.6	29.9	50.4*	33.7	41.7*
O=S(=O)(c1cccc(NC(=S)N2CCN(c3ccccc3F)CC2)c1)C(F)F	13.4	-11.4	-3.4	27.9	46.8*	3.4	36.0*
Cc1cc(Cl)ccc1OCC(=O)NNC(=O)c1cccnc1	3.8	3.1	-3.2	-22.0	80.1*	1.8	-7.1
CCN(CC)P(=O)(Nc1ccc(C)cc1Br)c1ccc(N(C)C)cc1NC(=O)c1ccco1 (configuration not stated)	-5.6	-4.7	-0.4	21.7	19.6	31.9	/
COc1cc(C)c(S(=O)(=O)N2CCOCC2)cc1C	43.6	43.1	6.8	-6.3	5.2	4.7	/
